Screen size: about 5,500 compounds; about 2,000 (36%) were called active. Another 18% or so got no clear call; they are omitted. No stated cut-off is given here; in the data, active means normalized growth mostly below about 0.91 (no sharp cut-off); inconclusive means no clear call, values can overlap the other calls; inactive means mostly above about 0.92. This is one part of the list.
Assay: chemical genetic growth profiling, strain panel (AID 1159580);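 further: tested at 20 µM; growth read once vehicle control cultures reached saturation at 30 °C; 1 = growth at the plate median or of vehicle wells; lower values mean less growth of the strain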
Conditions: growth OD

Measured: normalized growth

CC1(C)OC(=O)NC1=O
inactive: S. cerevisiae deletion strains, locus YJR075W, strain HOC1, active compounds read low 0.981 | S. cerevisiae deletion strains, locus YKL009W, strain mrt4, active compounds read low 0.966 | S. cerevisiae deletion strains, locus YKL068W, active compounds read low 0.988 | S. cerevisiae deletion strains, locus YKL085W, strain MDH1 (second series), active compounds read low 1.06 | S. cerevisiae deletion strains, locus YKL085W, strain MDH1, active compounds read low 1.06 | S. cerevisiae deletion strains, locus YKL160W, strain elf1, active compounds read low 1.01 | S. cerevisiae deletion strains, locus YKR001C, strain vps1, active compounds read low 1.01 | S. cerevisiae deletion strains, locus YKR026C, strain gcn3, active compounds read low 0.994 | S. cerevisiae deletion strains, locus YKR091W, strain srl3, active compounds read low 1.01 | S. cerevisiae deletion strains, locus YLL001W, strain dnm1, active compounds read low 1.02 | S. cerevisiae deletion strains, locus YLL026W, active compounds read low 1.01 | S. cerevisiae deletion strains, locus YLL041C, strain sdh2, active compounds read low 1.01 | S. cerevisiae deletion strains, locus YLR027C, strain aat2, active compounds read low 1.01 | S. cerevisiae deletion strains, locus YLR039C, strain RIC1, active compounds read low 1.02 | S. cerevisiae deletion strains, locus YLR058C, strain SHM2, active compounds read low 0.983 | S. cerevisiae deletion strains, locus YLR102C, strain apc9, active compounds read low 0.981 | S. cerevisiae deletion strains, locus YLR113W, strain HOG1, active compounds read low 1.02 | S. cerevisiae deletion strains, locus YLR221C, strain rsa3, active compounds read low 0.991 | S. cerevisiae deletion strains, locus YLR258W, strain gsy2, active compounds read low 1 | S. cerevisiae deletion strains, locus YLR262C, strain YPT6 (second series), active compounds read low 1.03 | S. cerevisiae deletion strains, locus YLR262C, strain YPT6, active compounds read low 0.97 | S. cerevisiae deletion strains, locus YLR268W, strain sec22, active compounds read low 0.989 | S. cerevisiae deletion strains, locus YLR320W, strain mms22, active compounds read low 0.975 | S. cerevisiae deletion strains, locus YLR330W, strain CHS5, active compounds read low 0.996 | S. cerevisiae deletion strains, locus YLR342W, strain FKS1 (second series), active compounds read low 1.04 | S. cerevisiae deletion strains, locus YLR342W, strain FKS1, active compounds read low 1.02 | S. cerevisiae deletion strains, locus YLR357W, strain rsc2, active compounds read low 1.03 | S. cerevisiae deletion strains, locus YLR370C, strain arc18, active compounds read low 1.02 | S. cerevisiae deletion strains, locus YLR371W, strain rom2, active compounds read low 0.98 | S. cerevisiae deletion strains, locus YLR384C, strain iki3, active compounds read low 1.01 | S. cerevisiae deletion strains, locus YLR418C, strain cdc73, active compounds read low 0.958 | S. cerevisiae deletion strains, locus YML016C, strain PPZ1, active compounds read low 0.997 | S. cerevisiae deletion strains, locus YML032C, strain rad52, active compounds read low 0.98 | S. cerevisiae deletion strains, locus YML120C, strain ndi1, active compounds read low 1.02 | S. cerevisiae deletion strains, locus YML124C, strain tub3, active compounds read low 0.983 | S. cerevisiae deletion strains, locus YMR058W, strain fet3, active compounds read low 1.03 | S. cerevisiae deletion strains, locus YMR078C, strain ctf18, active compounds read low 0.971 | S. cerevisiae deletion strains, locus YMR125W, strain sto1, active compounds read low 1.05 | S. cerevisiae deletion strains, locus YMR129W, active compounds read low 1.01 | S. cerevisiae deletion strains, locus YMR205C, strain PFK2, active compounds read low 1.02 | S. cerevisiae deletion strains, locus YMR223W, strain ubp8, active compounds read low 0.964 | S. cerevisiae deletion strains, locus YMR231W, strain pep5, active compounds read low 1.01 | S. cerevisiae deletion strains, locus YMR263W, strain SAP30, active compounds read low 0.981 | S. cerevisiae deletion strains, locus YMR307W, strain GAS1, active compounds read low 1.05 | S. cerevisiae deletion strains, locus YNL067W, strain RPL9B, active compounds read low 0.972 | S. cerevisiae deletion strains, locus YNL071W, strain lat1, active compounds read low 1 | S. cerevisiae deletion strains, locus YNL153C, strain GIM3, active compounds read low 0.989 | S. cerevisiae deletion strains, locus YNL183C, strain NPR1, active compounds read low 0.975 | S. cerevisiae deletion strains, locus YNL209W, strain ssb2, active compounds read low 0.996 | S. cerevisiae deletion strains, locus YNL233W, strain BNI4, active compounds read low 0.983 | S. cerevisiae deletion strains, locus YNL248C, strain rpa49, active compounds read low 1.07 | S. cerevisiae deletion strains, locus YNL250W, strain rad50, active compounds read low 0.967 | S. cerevisiae deletion strains, locus YNL271C, strain bni1, active compounds read low 0.966 | S. cerevisiae deletion strains, locus YNL298W, strain CLA4, active compounds read low 0.971 | S. cerevisiae deletion strains, locus YNL307C, strain MCK1, active compounds read low 0.983 | S. cerevisiae deletion strains, locus YNL322C, strain KRE1 (second series), active compounds read low 1.01 | S. cerevisiae deletion strains, locus YNL322C, strain KRE1, active compounds read low 1.01 | S. cerevisiae deletion strains, locus YNR049C, strain mso1, active compounds read low 1.01 | S. cerevisiae deletion strains, locus YNR052C, strain pop2, active compounds read low 0.971 | S. cerevisiae deletion strains, locus YOL006C, strain TOP1, active compounds read low 0.926 | S. cerevisiae deletion strains, locus YOL012C, strain htz1 0.866 | S. cerevisiae deletion strains, locus YOL147C, strain pex11, active compounds read low 0.973 | S. cerevisiae deletion strains, locus YOR001W, strain rrp6, active compounds read low 1.02 | S. cerevisiae deletion strains, locus YOR061W, strain CKA2, active compounds read low 0.994 | S. cerevisiae deletion strains, locus YOR069W, strain VPS5, active compounds read low 0.991 | S. cerevisiae deletion strains, locus YOR070C, strain gyp1, active compounds read low 0.999 | S. cerevisiae deletion strains, locus YOR080W, strain dia2, active compounds read low 1.02 | S. cerevisiae deletion strains, locus YOR083W, strain WHI5, active compounds read low 0.987 | S. cerevisiae deletion strains, locus YOR106W, strain vam3, active compounds read low 1.03 | S. cerevisiae deletion strains, locus YOR136W, strain idh2, active compounds read low 0.974 | S. cerevisiae deletion strains, locus YOR144C, strain elg1, active compounds read low 0.976 | S. cerevisiae deletion strains, locus YOR184W, strain ser1, active compounds read low 0.966 | S. cerevisiae deletion strains, locus YOR231W, strain MKK1, active compounds read low 1.04 | S. cerevisiae deletion strains, locus YOR265W, strain rbl2, active compounds read low 1.01 | S. cerevisiae deletion strains, locus YOR270C, strain vph1, active compounds read low 1.07 | S. cerevisiae deletion strains, locus YOR290C, strain snf2, active compounds read low 1.02 | S. cerevisiae deletion strains, locus YOR316C, strain cot1, active compounds read low 0.98 | S. cerevisiae deletion strains, locus YPL051W, strain arl3, active compounds read low 1.01 | S. cerevisiae deletion strains, locus YPL078C, strain atp4, active compounds read low 1.01 | S. cerevisiae deletion strains, locus YPL106C, strain sse1, active compounds read low 0.997 | S. cerevisiae deletion strains, locus YPL240C, strain hsp82, active compounds read low 0.996 | S. cerevisiae deletion strains, locus YPL256C, strain CLN2, active compounds read low 1.08 | S. cerevisiae deletion strains, locus YPR119W, strain clb2, active compounds read low 0.977 | S. cerevisiae deletion strains, locus YPR141C, strain kar3, active compounds read low 0.958 | S. cerevisiae deletion strains, locus YPR163C, strain tif3, active compounds read low 0.982 | S. cerevisiae deletion strains, locus YPR167C, strain met16, active compounds read low 0.972 | S. cerevisiae deletion strains, strain wtn01, active compounds read low 0.982 | S. cerevisiae strains, strain wild type, active compounds read low 0.998
